The list is not random: actives were taken first. Their share in the collection is about 3%.
14-3-3 Bad PPI – disrupts binding of bovine 14-3-3 zeta to phospho-Bad peptide. P63103. actives 0.71% (n = 220,000). TR-FRET 14-3-3zeta/Dy647-pBad peptide displacement, 1 h. inhibition, % at 21.7 µM;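 active = inhibition above about 70%, limit read from the data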;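 also: 0% = full 14-3-3 plus peptide FRET controls and 100% = background without 14-3-3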
Efa HMGR inh – E. faecalis class II HMG-CoA reductase inhibition | purified E. faecalis HMGR, NADPH absorbance 340 nm kinetic | inhibition, % at 10 µM | actives 0.41% (n = 190,000);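 active = inhibition above a set limit, the median over all tested compounds plus 3 SD, cut at about 9.5% in these data; inconclusive = no clear call, values can overlap the other calls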;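 also: enzyme runs in reverse so mevalonate oxidation gives rising NADPH absorbance; 0% = complete reaction with DMSO and 100% = background rate lacking mevalonate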
Calpain2 inh – blocks pig calpain II enzyme activity. purified calpain II, fluorogenic peptide substrate, 30 min. inhibition, % at 16 µM. actives 0.37% (n = 220,000). AID 1236;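 active = inhibition above about 50%, limit read from the data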
TNF necrop inh – TNF-alpha cell death inhibition in Jurkat FADD-/- cells; Jurkat FADD-/- TNF necroptosis rescue, ATP luminescence, 24 h; 0 = TNF only, 100 = no-TNF cells; actives 0.068% (n = 220,000); activation (protection from cell death), % at 10 µM;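 active = activation, meaning protection from cell death, of at least 50% relative to plate controls; inactive = activation below 50%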;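 also: necroptosis triggered by 40 ng/mL TNF-alpha added together with compound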
L929 necroptosis – L929 zVAD cell death inhibition; L929 zVAD necroptosis rescue, ATP luminescence, 24 h; with zVAD 60 µM; viability rescue, % at 10 µM; actives 0.38% (n = 220,000); AID 1377;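 active = activation, scaled between plate controls, above about 75%, limit read from the data; inactive = activation under that limit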;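 also: 0% = zVAD with DMSO and 100% = DMSO alone without zVAD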
ROMK mod – modulates human ROMK potassium channel activity | B-score at 10 µM | AID 1918 | actives 2% (n = 130,000) | Tet-inducible ROMK, thallium flux fluorescence; actives lie on both sides | P48048;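 active = signal ratio slope over the read window, or its plate-corrected B-score, at least 3 SD from the plate mean, either direction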;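 also: B-score of the F/F0 ratio slope over 7 to 12 s after thallium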
Target sequence (P48048 whole entry, looked up): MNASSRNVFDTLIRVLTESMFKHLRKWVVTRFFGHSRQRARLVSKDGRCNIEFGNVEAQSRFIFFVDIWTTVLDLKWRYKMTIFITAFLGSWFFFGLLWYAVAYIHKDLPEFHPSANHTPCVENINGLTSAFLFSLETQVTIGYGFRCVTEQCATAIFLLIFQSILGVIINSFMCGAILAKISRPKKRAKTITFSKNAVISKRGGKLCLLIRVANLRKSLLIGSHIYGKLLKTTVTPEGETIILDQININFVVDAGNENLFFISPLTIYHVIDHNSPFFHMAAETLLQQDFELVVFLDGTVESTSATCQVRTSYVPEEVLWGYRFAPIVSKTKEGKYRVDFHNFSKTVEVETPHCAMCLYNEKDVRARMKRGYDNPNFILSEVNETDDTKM
ROMK hit retest – retested hit modulating human ROMK potassium channel; shares compounds with ROMK mod; ROMK thallium flux, fluorescence ratio; hits give low values; normalized thallium flux (F/F0 slope) at 10 µM; actives 54% (n = 3,000); AID 1917;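 active = Flux at 10 µM at least 3 SD below or above vehicle control mean in one or both replicates; inconclusive = no clear call, values can overlap the other calls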
The depositor's hits bear a star; u = inconclusive; x = not tested or not shown.

SMILES	14-3-3 Bad PPI	Efa HMGR inh	Calpain2 inh	TNF necrop inh	L929 necroptosis	ROMK mod	ROMK hit retest
O=[N+]([O-])c1ccc(CN2CCOCCOCCN(Cc3ccc([N+](=O)[O-])cc3)CCOCC2)cc1	0	-1	2	2	-1	-9.9*	0.012*
Cc1[nH]c2ccccc2c1SCC(=O)N1CCCCCC1	-3	1	27	2	1	-0.085	x
COc1ccccc1/C=C/C=N/n1c(C)nnc1C	-9	-6	-17	-1	48	-0.72	x
O=C(c1cccc(COc2cccc3ccccc23)c1)N1CCCC1	-1	-2	-3	0	-1	-3.5*	0.087
O=C(O)CCC(=O)Nc1ccc(N2CCCCCC2)cc1	-23	2	3	-2	-1	5.1*	0.075
O=C(Nc1ccc(-c2nnn(CC(=O)N3CCN(C(=O)c4ccco4)CC3)n2)cc1)c1ccccc1F	-16	-5	-58	4	74	0.84	x
O=C(O)CCC(=O)Nc1ccc(OCC(=O)O)cc1	43	-9	23	-1	0	-0.038	x
CC1CCC(C(C)C)C(OC(=O)C[n+]2cc(-c3ccc(Cl)cc3)n3c2CCC3)C1 (centres undefined)	-3	x	-10	-2	0	-6.6*	0.047*
CCN(CC)CCn1c(=N)n(CC(O)COc2cccc(C)c2)c2ccccc21 (centres undefined)	-7	0	9	2	2	-2.5	x
CCn1ncc(C2=NOC(C(=O)Nc3cccc(O)c3)C2)c1C (centres undefined)	0	0	-7	-1	0	1.7	x
Cn1cccc1/C=C1\SC(=S)N(NC(=O)c2ccccc2)C1=O	-1	0	20	3	0	-2.7*	0.06*
O=C(COc1ccc(Cl)cc1[N+](=O)[O-])N1CCCCCC1	0	0	16	1	0	-1.8*	u
CCOC(=O)c1c(=O)n(O)c2ccc(OC)cc2[n+]1[O-]	36	-2	-16	-1	-1	-0.094	x
O=C(CCC(=O)c1ccccc1)NCCc1c[nH]c2ccccc12	-11	0	12	0	0	0.34	x
COc1cc(OC)c(C(=O)NCCCn2ccnc2)cc1OC	-8	-3	-19	0	0	0.14	x
Cc1ccc(NNc2c(C)nc3ccccc3nc2=O)cc1	-1	-1	-20	-4	1	2.7*	0.11*
Cn1nc(C(F)(F)F)c(C#N)c1N1CCN(c2ccccc2F)CC1	3	1	4	0	0	-0.67	x
CC1Cc2nc(SCC(=O)N3CCN(c4ccccc4)CC3)n(CCc3ccccc3)c(=O)c2S1 (centres undefined)	11	-1	5	-6	0	x	0.064*
CC1=CC(C)(C)N=C(Nc2nc(C)c3cc(C)cc(C)c3n2)N1	-5	-1	-14	10	0	-3.9*	0.049*
Clc1cccc2c1Sc1ccccc1CC2N1CCNCC1 (centres undefined)	16	-4	2	-1	-2	-3.1*	0.051*
Cc1c(S(=O)(=O)N2CCN(C(c3ccccc3)c3ccccc3)CC2)c(=O)n(C)c(=O)n1C	-2	-5	-12	-3	0	x	x
COc1ccc(/C=C2/C(=O)OCc3cc(OC)c(OC)cc32)cc1	3	-1	-13	-10	1	2.6*	0.088
Cc1cccc(OCC(O)Cn2c(=N)n(CCN3CCCCC3)c3ccccc32)c1 (centres undefined)	-1	-2	28	-7	11	-7.6*	0.049*
O=Cc1ccc(-c2ccccc2OC(F)(F)F)o1	-10	-1	2	0	-1	3.8*	0.11*
Clc1ccc(-c2nnc(CSc3nnc(-c4cccs4)n3Cc3ccccc3)o2)cc1	8	4	21	-9	x	-2.1	0.072
SMILES	14-3-3 Bad PPI	Efa HMGR inh	Calpain2 inh	TNF necrop inh	L929 necroptosis	ROMK mod	ROMK hit retest
Cc1cccc(NC(=O)CC2C(=O)NC3CCCCC3N2C(=O)c2ccccc2Cl)c1 (centres undefined)	-3	x	-3	1	0	x	x
CCC(C(=O)O)n1nc(-c2ccccc2)c2cc(Cl)ccc21 (centres undefined)	-9	1	-12	2	0	-1.6	x
COc1cccc(C(c2nnnn2Cc2ccccc2)N2CCN(C3CCCC3)CC2)c1OC (centres undefined)	68	3	-2	-13	0	-4.8*	0.054*
CCCC1(C(=O)OCC)NC(c2ccc(O)cc2)C2C(=O)N(c3ccc4c(c3)OCCO4)C(=O)C21 (centres undefined)	-3	3	-53	-1	0	1.2*	0.075
O=c1c2c(-c3cccs3)csc2ncn1-c1ccc(Br)cc1	0	-3	-12	-1	0	x	x
Cn1cnnc1SC(C(=O)Nc1cccc(C(F)(F)F)c1)c1ccccc1 (centres undefined)	9	-1	-19	0	0	-0.57	x
Cc1cccc(OC(=O)Cn2c(C(F)(F)F)nc3ccccc32)c1	11	5	-2	-2	0	-0.74	x
S=C(Nc1ccc(Oc2ccccc2)cc1)N1CCN(c2ccccn2)CC1	-12	-6	17	-2	1	2.6*	0.082
CCn1c(=O)c(C(=O)NCCc2ccccc2)c(O)c2ccccc21	7	0	19	-1	0	-0.15	x
c1ccc(-c2nnc(CN3CCN(c4ccccc4)CC3)o2)cc1	-6	-1	-10	0	1	-1.3	x
Cn1nc(C(F)(F)F)cc1C(=O)Nc1ccc(Cl)cc1	0	x	27	-1	1	x	0.082
O=C(O)Cc1cn(-c2ccccc2)nc1-c1ccccc1	-6	2	21	0	2	0.42	x
CN1CCN(C(=O)/C(C#N)=C/c2ccc(F)cc2)CC1	-5	-3	8	1	0	-2.7*	0.047*
Cc1[nH]n(-c2ccccc2)c(=O)c1C(C[N+](=O)[O-])c1ccc(Cl)cc1 (centres undefined)	-14	0	1	3	-1	-3*	0.061*
CCc1ccc(-n2c(SCC(=O)Nc3ccc(C(=O)O)cc3)nnc2-c2ccncc2)cc1	-7	x	2	0	-1	x	x
CN(O)/C=N/C(=S)Nc1ccc(Cl)cc1Cl	-18	-1	-11	-2	1	2.4*	0.08
O=C(Nc1ccc(F)cc1)C1CC(=O)n2ncnc2N1 (centres undefined)	1	-3	7	0	-1	0.12	x
Cc1cc2nnc(SCC(=O)Nc3cccc(S(=O)(=O)N4CCOCC4)c3)n2c2ccccc12	-5	-9	-40	2	0	x	0.082
CNC(=O)c1nnn(Cc2ccccc2)c1NC(C)=O	9	3	-23	-1	0	x	x

Screening results as filed in PubChem.
